Reference: PubChem BioAssay AID1159580 (chemical genetic matrix, 2015)
Several values for one entry are separate records, joined by “and”; a condition that tells them apart may be missing. Equal values may be shown once. In all, about 5,500 compounds went through this assay and about 2,000 (36%) were called active. Not shown: some 18% with an inconclusive outcome. Rule as the data show it: active = normalized growth mostly below about 0.91 (no sharp cut-off); inconclusive = no clear call, values can overlap the other calls; inactive = mostly above about 0.92. The list shows a part of the results.

Test: chemical genetic growth profiling, strain panel (AID 1159580);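 also: tested at 20 µM; growth read once vehicle control cultures reached saturation at 30 °C; 1 = growth at the plate median or of vehicle wells; lower values mean less growth of the strain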
Details: S. cerevisiae deletion strains, growth OD

Measured: normalized growth

C[C@@H]1CC2C3C[C@H](F)C4=CC(=O)C=C[C@]4(C)[C@@]3(F)[C@@H](O)C[C@]2(C)[C@@]1(O)C(=O)COC(=O)C(C)(C)C (some centres not stated)
inactive: locus YAL021C, strain ccr4, active compounds read low 0.995 | locus YAL026C, strain drs2, active compounds read low 1 | locus YAL030W, strain snc1, active compounds read low 0.98 | locus YBL061C, strain skt5, active compounds read low 0.994 | locus YBR009C, strain hhf1, active compounds read low 0.972 | locus YBR021W, strain FUR4, active compounds read low 1.01 | locus YBR023C, strain chs3, active compounds read low 0.983 | locus YBR171W, strain sec66, active compounds read low 0.998 | locus YBR229C, strain ROT2, active compounds read low 1 | locus YBR231C, strain swc5, active compounds read low 0.98 | locus YBR279W, strain paf1, active compounds read low 0.986 | locus YCL011C, strain gbp2, active compounds read low 1.01 | locus YCL016C, strain dcc1, active compounds read low 0.995 | locus YCL029C, strain bik1, active compounds read low 0.992 | locus YCL069W, strain vba3, active compounds read low 1 | locus YCR088W, strain abp1, active compounds read low 1.01 | locus YDL005C, strain med2, active compounds read low 1 | locus YDL035C, strain GPR1, active compounds read low 0.982 | locus YDL040C, strain nat1, active compounds read low 0.985 | locus YDL074C, strain BRE1, active compounds read low 1 | locus YDL101C, strain DUN1, active compounds read low 1.01 | locus YDL134C, strain PPH21, active compounds read low 0.98 | locus YDL185W, strain tfp1, active compounds read low 1 | locus YDL192W, strain arf1, active compounds read low 1.01 | locus YDR001C, strain nth1, active compounds read low 0.998 | locus YDR069C, strain doa4, active compounds read low 0.991 | locus YDR101C, strain arx1, active compounds read low 0.97 | locus YDR137W, strain rgp1, active compounds read low 1 | locus YDR150W, strain NUM1, active compounds read low 0.999 | locus YDR159W, strain sac3, active compounds read low 0.991 | locus YDR162C, strain NBP2, active compounds read low 0.987 | locus YDR195W, strain ref2 0.911 | locus YDR297W, strain sur2, active compounds read low 0.993 | locus YDR318W, strain mcm21, active compounds read low 1.01 | locus YDR334W, strain swr1, active compounds read low 1 | locus YDR335W, strain msn5, active compounds read low 0.995 | locus YDR388W, active compounds read low 1.01 | locus YDR392W, strain spt3, active compounds read low 1 | locus YDR502C, strain sam2, active compounds read low 1 | locus YEL003W, strain gim4, active compounds read low 1 | locus YEL037C, strain rad23, active compounds read low 0.994 | locus YEL061C, strain CIN8 (second series), active compounds read low 1.01 | locus YEL061C, strain CIN8, active compounds read low 1 | locus YER015W, strain faa2, active compounds read low 0.996 | locus YER016W, strain bim1, active compounds read low 0.99 | locus YER110C, active compounds read low 1.02 | locus YER111C, strain swi4, active compounds read low 0.999 | locus YER155C, strain BEM2 (second series), active compounds read low 0.991 | locus YER155C, strain BEM2, active compounds read low 1.01 | locus YER167W, strain BCK2, active compounds read low 0.997 | locus YFR010W, strain ubp6, active compounds read low 0.997 | locus YGL078C, strain dbp3, active compounds read low 1.01 | locus YGL086W, strain mad1, active compounds read low 0.983 | locus YGL167C, strain pmr1, active compounds read low 0.989 | locus YGL173C, strain kem1, active compounds read low 0.994 | locus YGL227W, strain vid30, active compounds read low 1.01 | locus YGL240W, strain doc1, active compounds read low 0.971 | locus YGL248W, strain PDE1, active compounds read low 1.01 | locus YGL253W, strain hxk2, active compounds read low 1.01 | locus YGR135W, strain pre9, active compounds read low 1.05 | locus YGR252W, strain gcn5, active compounds read low 1.06 | locus YHR013C, strain ard1, active compounds read low 0.965 | locus YHR027C, strain rpn1, active compounds read low 0.998 | locus YHR030C, strain SLT2, active compounds read low 1 and 0.992 | locus YHR079C, strain IRE1 (second series), active compounds read low 1 | locus YHR079C, strain IRE1, active compounds read low 0.972 | locus YHR094C, strain hxt1, active compounds read low 1.01 | locus YHR129C, strain ARP1, active compounds read low 1.01 | locus YHR142W, strain chs7, active compounds read low 1.01 | locus YHR200W, strain rpn10, active compounds read low 1 | locus YIL066C, strain RNR3, active compounds read low 0.997 | locus YIL073C, strain SPO22, active compounds read low 0.995 | locus YIL125W, strain kgd1, active compounds read low 1 | locus YIR030C, strain dcg1, active compounds read low 1 | locus YJL092W, strain hpr5, active compounds read low 1 | locus YJL095W, strain BCK1 (second series), active compounds read low 0.989 | locus YJL095W, strain BCK1, active compounds read low 1.03 and 0.963 | locus YJL115W, strain asf1, active compounds read low 0.993 | locus YJL129C, strain trk1, active compounds read low 1 | locus YJL134W, strain LCB3, active compounds read low 1 | locus YJL154C, strain vps35, active compounds read low 0.997 | locus YJL164C, strain tpk1, active compounds read low 0.989 | locus YJL166W, strain qcr8, active compounds read low 0.966 | locus YJL168C, strain set2, active compounds read low 1.01 | locus YJL187C, strain SWE1 (second series), active compounds read low 1 | locus YJR043C, strain POL32, active compounds read low 0.983 | locus YJR066W, strain TOR1, active compounds read low 0.944
